Measured values published in the supplement of paper PMC3545927.
The other results are listed elsewhere or left out. No count for the full screen is at hand.

Molecular target: furin, P09958
Assay: furin cleavage Z-score vs untreated control; higher = more cleavage, active = 3.5 or more, inactive = 1 or less, 8 variable residues between constant flanks
Protocol: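 Multiplexed peptide-cDNA fusion cleavage assay. 8-mer variable peptides flanked by constant Cys-Ala (N-term) and Ala-Gly-Asn-Ala-Ser-Ala-Ser-Ala (C-term) and conjugated to a cDNA oligonucleotide were bead-immobilised via the N-terminus. They were treated with purified furin at a 1:10 enzyme:substrate ratio in 50 mM HEPES pH 7.5, 1 mM CaCl2, 100 mM NaCl for 7.5, 15 or 30 min. Released cDNA was counted by next-generation sequencing, and log counts versus no-furin controls were lowess-adjusted and converted to robust Z-scores.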

furin, P09958, sequence (P09958 whole entry): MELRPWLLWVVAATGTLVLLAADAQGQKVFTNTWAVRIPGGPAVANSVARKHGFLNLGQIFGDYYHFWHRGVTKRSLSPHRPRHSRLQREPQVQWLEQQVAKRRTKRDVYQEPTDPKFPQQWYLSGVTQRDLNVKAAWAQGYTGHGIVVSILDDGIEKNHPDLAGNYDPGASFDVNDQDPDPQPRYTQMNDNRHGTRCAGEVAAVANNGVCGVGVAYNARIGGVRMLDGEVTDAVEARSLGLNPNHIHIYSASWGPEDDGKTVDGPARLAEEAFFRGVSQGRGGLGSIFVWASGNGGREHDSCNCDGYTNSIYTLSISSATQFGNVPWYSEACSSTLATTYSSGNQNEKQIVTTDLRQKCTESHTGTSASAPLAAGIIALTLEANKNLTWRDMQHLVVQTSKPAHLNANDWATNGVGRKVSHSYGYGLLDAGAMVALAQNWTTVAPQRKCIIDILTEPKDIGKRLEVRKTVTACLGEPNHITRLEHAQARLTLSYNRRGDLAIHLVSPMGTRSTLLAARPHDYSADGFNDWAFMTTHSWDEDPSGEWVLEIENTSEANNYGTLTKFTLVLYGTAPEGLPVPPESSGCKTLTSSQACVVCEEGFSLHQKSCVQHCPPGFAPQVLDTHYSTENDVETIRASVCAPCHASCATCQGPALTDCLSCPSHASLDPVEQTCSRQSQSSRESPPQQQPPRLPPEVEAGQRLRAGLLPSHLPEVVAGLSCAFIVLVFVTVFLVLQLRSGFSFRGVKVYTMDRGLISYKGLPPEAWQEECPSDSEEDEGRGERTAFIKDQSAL

Sequence	furin cleavage Z-score (7.5 min)	furin cleavage Z-score (15 min)	furin cleavage Z-score (30 min)
CAEIVTSTWVAGNASASA [HC2164]	-0.266 (inactive)	-1.49 (inactive)	1.35
CAVVCCSMSPAGNASASA [HC2099]	-0.463 (inactive)	-1.06 (inactive)	-1.28 (inactive)
CAREARGSSRAGNASASA [FS-2907]	-0.25 (inactive)	-0.261 (inactive)	-1.18 (inactive)
CAEKTTPCSGAGNASASA [HC1974]	-1.24 (inactive)	-0.951 (inactive)	-0.151 (inactive)
CALGLLQTASAGNASASA [HC1027]	-0.682 (inactive)	-0.203 (inactive)	0.0385 (inactive)
CAVMAQLLRIAGNASASA [HC327]	-0.76 (inactive)	-0.535 (inactive)	-1.17 (inactive)
CAEVVTSTCVAGNASASA [HC2240]	-0.298 (inactive)	-0.394 (inactive)	-0.1 (inactive)
CANPSVAATLAGNASASA [HC788]	-2.1 (inactive)	0.787 (inactive)	0.461 (inactive)
CAQPHRAQRSAGNASASA [FS-1153]	6.97 (active)	6.29 (active)	6.74 (active)
CAKNIRRGRSAGNASASA [FS-342]	8.62 (active)	9.43 (active)	6.74 (active)
CAEYRRRGRSAGNASASA [FS-1123]	4.99 (active)	5.3 (active)	5.5 (active)
CAEDTTPCSGAGNASASA [HC1971]	0.299 (inactive)	-1.06 (inactive)	-0.5 (inactive)
CAADGGCSGGAGNASASA [HC811]	-1.33 (inactive)	-0.697 (inactive)	-0.396 (inactive)
CAERVTSTWVAGNASASA [HC2173]	-0.173 (inactive)	-0.632 (inactive)	-2.09 (inactive)
CARPPRSIVTAGNASASA [FS-2439]	2.64	4.75 (active)	6.76 (active)
CARPQRLIDHAGNASASA [FS-3020]	-0.401 (inactive)	-0.141 (inactive)	-0.235 (inactive)
CAAAPGAATAAGNASASA [HC1071]	-1.75 (inactive)	0.135 (inactive)	-1.91 (inactive)
CARPPRSATAAGNASASA [FS-2058]	1.66	4.98 (active)	3.61 (active)
CARTGRSIVYAGNASASA [FS-2465]	2.57	5.05 (active)	6.39 (active)
CACPNSSIVYAGNASASA [HC264]	0.0997 (inactive)	0.251 (inactive)	-0.406 (inactive)
CARPRRLSTAAGNASASA [FS-3022]	-0.374 (inactive)	0.291 (inactive)	1.13
CARPVRGIHTAGNASASA [FS-3030]	1.52	0.149 (inactive)	3.15

Sequence	furin cleavage Z-score (7.5 min)	furin cleavage Z-score (15 min)	furin cleavage Z-score (30 min)
CARTGRSREVAGNASASA [FS-3105]	0.737 (inactive)	-1.37 (inactive)	1.18
CARPPRSPDHAGNASASA [FS-2740]	4.56 (active)	5.51 (active)	4.52 (active)
CARPKKRAETAGNASASA [FS-1760]	-0.848 (inactive)	2.01	0.187 (inactive)
CASGTFPINAAGNASASA [HC1189]	-0.56 (inactive)	-1.29 (inactive)	-0.783 (inactive)
CAGGCSGGAYAGNASASA [HC812]	0.0451 (inactive)	-0.928 (inactive)	-1.91 (inactive)
CAFLVQAWKSAGNASASA [HC1472]	-0.545 (inactive)	-1.14 (inactive)	0.129 (inactive)
CAPPGDPPQPAGNASASA [HC1545]	0.491 (inactive)	-1.28 (inactive)	-0.552 (inactive)
CAVQWMNRLIAGNASASA [HC1117]	-0.371 (inactive)	-0.656 (inactive)	-0.702 (inactive)
CATYSRCGSGAGNASASA [HC457]	-0.645 (inactive)	-0.493 (inactive)	0.00889 (inactive)
CAAILHTPGCAGNASASA [HC270]	0.368 (inactive)	1.18	-0.0199 (inactive)
CARGPRSSSAAGNASASA [FS-1712]	-0.135 (inactive)	-0.114 (inactive)	-1.14 (inactive)
CARLLRDADDAGNASASA [FS-2278]	-0.832 (inactive)	-0.574 (inactive)	-0.464 (inactive)
CARLRRLLWIAGNASASA [FS-2044]	-1.02 (inactive)	-0.859 (inactive)	0.923 (inactive)
CARLLRSLTHAGNASASA [FS-2993]	1.05	3.14	4.05 (active)
CARPPREEGKAGNASASA [FS-2438]	-0.719 (inactive)	-0.617 (inactive)	-0.558 (inactive)
CARGPRSATHAGNASASA [FS-1894]	3.56 (active)	2.79	2.67
CARPPRGFQPAGNASASA [FS-3019]	-1.18 (inactive)	-0.836 (inactive)	-0.248 (inactive)
CARPPRSTCQAGNASASA [FS-2580]	2.35	3.89 (active)	3.84 (active)
CARGPRSYPHAGNASASA [FS-2935]	-0.268 (inactive)	1.01	0.916 (inactive)
CAIKGGRHLIAGNASASA [HC853]	-0.712 (inactive)	-0.368 (inactive)	0.443 (inactive)
CADGEVVTSTAGNASASA [HC2296]	0.392 (inactive)	0.826 (inactive)	-0.278 (inactive)
